Hits are enriched below; roughly 2.4% of the tested compounds scored in any of these assays.
Rango dissoc inh: qHTS Assay for Inhibitors of RanGTP induced Rango (Ran-regulated importin-beta cargo) - Importin beta complex dissociation; Snurportin-1 (Homo sapiens) + GTP-binding nuclear protein Ran (Homo sapiens) + Importin …; Biochemical FRET Rango-importin beta, RanGTP-induced dissociation; Potency, µM (titrated, usually from 46.1 µM), without a hit: top-dose activity change, negative = inhibition; 0.071% of 340,000 active; AID 540253, 2011; calls by dose curve; also: % of control where 0% means no effect; nearly all actives have a fitted effect of over 45% in size
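Rango/importin beta premix (0.1/0.25 uM final), PBS + 1 mM DTT + 0.02% Tween-20 + 0.1% BSA; cpd 5 min RT; FRET pre-read; + RanGTP-RCC1 (0.6 uM Ran, 2 mM GTP, 0.2 uM RCC1); 45 min RT; FRET post-read, ex 430, em 486/530 nm.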
PKM2 activator: qHTS Assay for Activators of Human Muscle isoform 2 Pyruvate Kinase. Pyruvate kinase PKM (Homo sapiens), P14618. purified PKM2, Kinase-Glo ATP luminescence, activation; response scale: 0% is enzyme alone, no compound. Potency, µM (top dose mostly 57.5 µM), inactives show top-dose activation, actives largely listed as activators. 0.34% of 260,000 active. AID 1631, 2009; also: % is scaled to controls: 0 for no effect and ±100 for the full control effect; nearly all actives have a fitted effect of over 55% in size
Target sequence (P14618 whole entry, looked up, canonical isoform): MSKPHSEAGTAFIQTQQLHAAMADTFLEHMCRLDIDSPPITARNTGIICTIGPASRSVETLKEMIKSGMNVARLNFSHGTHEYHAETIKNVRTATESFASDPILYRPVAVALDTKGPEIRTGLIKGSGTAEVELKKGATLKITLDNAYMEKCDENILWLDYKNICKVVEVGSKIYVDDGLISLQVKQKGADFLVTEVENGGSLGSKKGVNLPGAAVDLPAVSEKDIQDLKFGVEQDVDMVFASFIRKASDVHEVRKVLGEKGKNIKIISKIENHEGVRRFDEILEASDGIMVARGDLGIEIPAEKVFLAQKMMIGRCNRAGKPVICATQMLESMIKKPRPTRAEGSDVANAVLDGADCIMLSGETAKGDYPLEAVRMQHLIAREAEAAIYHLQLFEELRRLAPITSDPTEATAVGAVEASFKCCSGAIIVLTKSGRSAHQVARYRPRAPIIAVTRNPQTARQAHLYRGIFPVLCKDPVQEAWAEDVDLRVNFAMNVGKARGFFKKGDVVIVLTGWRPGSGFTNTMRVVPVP
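hPK-M2, >95% pure; 0.1 mM ADP / 0.5 mM PEP final; imidazole pH7.2 buffer w/ 7 mM MgCl2, 50 mM KCl; 1 h RT; Kinase-Glo lum. Intermediate enzyme activity for dual inhibitor/activator qHTS.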
Tb PFK inh: qHTS Assay to Find Inhibitors of T. brucei phosphofructokinase | T. brucei PFK, ADP-Glo luminescence | Potency, µM (titrated, usually from 57.5 µM), inactives show at the highest dose activity, negative = inhibition, actives largely listed as inhibitors | 0.17% of 330,000 active | AID 485367, 2010;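 also: 0% = uninhibited 1x PFK enzyme wells and -100% = no-enzyme wells; nearly all actives have a fitted effect of over 60% in size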
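ADP-Glo luminescence quantified ADP after 45 min at room temperature, with 1.25 nM T. brucei PFK, 0.1 mM ATP and 0.5 mM fructose-6-phosphate in pH 8.0 TEA buffer. qHTS titrations up to 57 µM; curves classified by quality.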
Rango-impB inh: qHTS Assay for Inhibitors of Rango (Ran-regulated importin-beta cargo) - Importin beta complex formation; Importin subunit beta-1 (Homo sapiens), Q14974; Rango CFP/YFP FRET sensor + importin beta, 45 min; 0.031% of 340,000 active; AID 540263, 2011; Potency, µM (series often up to 92.2 µM), for the others: at the highest dose inhibition of complex formation; calls by dose curve;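 also: 0% = DMSO wells and 100% = buffer wells lacking importin beta; nearly all actives have a fitted effect of over 15% in size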
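Inhibition scored from the CFP 486 nm/YFP 530 nm FRET ratio 45 min after adding 0.125 microM importin beta to 50 nM Rango biosensor preincubated 5 min with compound (room temperature, PBS with DTT, Tween-20, BSA). No-importin wells as positive control.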
Tb PGK inh: qHTS Assay to Find Inhibitors of Phosphoglycerate Kinase. 0.043% of 380,000 active. Potency, µM (doses to about 57.5 µM), inactives show at the highest dose activity change, negative = inhibition, usual class: inhibitors. PGK/GAPDH coupled, Kinase-Glo luminescence, 60 min; also: % is scaled to controls: 0 for no effect and ±100 for the full control effect; nearly all actives have a fitted effect of over 60% in size
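Luminescent ATP detection (Kinase-Glo Plus) follows a 60-minute room-temperature incubation, with wells lacking PGK as controls. Buffer: 100 mM TEA (pH 7.6), 5 mM MgCl2, 0.01% Tween-20. Coupling enzyme GAPDH (100 nM final) supplies unstable 1,3-BPG in-well.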
ELG1 repair inh: qHTS screen for small molecules that inhibit ELG1-dependent DNA repair in human embryonic kidney (HEK293T) cells expressing luciferase-tagged ELG1 | 2.3% of 330,000 active | Potency, µM (highest dose often 46.1 µM), inactives show at the top dose activity change, negative = inhibition, actives largely listed as inhibitors | HEK293T ELG1-luciferase reporter, luminescence, 16 h; DNA damage induced by 5-fluorouridine; also: % is scaled to controls: 0 for no effect and ±100 for the full control effect; nearly all actives have a fitted effect of over 55% in size
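Luminescence from the luciferase reporter, measured 30 min after ONE-Glo reagent at room temperature, was the read-out. Beforehand, 2,000 cells per well were exposed for 16 hr at 37 °C to 5-fluorouridine together with compound or vehicle.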
Active calls of the source: *; i = inactive; ? = inconclusive; . = no result given; [ ] = remark or other dose. Unless noted, calls follow the shape of the dose curve; as a rule, active = well fitted curve in the direction sought with a large enough effect; inconclusive = small, poorly fitted or top-dose-only effect, or another doubt; inactive = no such curve, though single readings can be large; an effect the other way counts as inactive or inconclusive. Potency is read from the fitted curve at half-maximal effect.

SMILES	Rango dissoc inh	PKM2 activator	Tb PFK inh	Rango-impB inh	Tb PGK inh	ELG1 repair inh
O=C(Nc1ccc(F)cc1)c1ccccc1F	6.9%	-6.6%	.	-4.4%	-0.1%[11.5 µM]	.
Cc1cc(C)cc(N=Cc2ccc([N+](=O)[O-])s2)c1	-13.0%	-0.7%	-10.1%	0.5%	-3.5%	?
O=C(c1ccco1)N1CCN(c2ncnc3scc(-c4ccc(F)cc4)c23)CC1	-2.1%	-10.1%	-3.0%	-0.3%	1.6%	-18.1%
O=c1oc2ccc(NS(=O)(=O)c3cccc4cccnc34)cc2s1	16.3%	14.1µM*	-0.9%	0.0%	-9.2%	-8.0%
O=C(O)C1OC(Oc2c(-c3ccc(O)c(O)c3)oc3cc(O)cc(O)c3c2=O)C(O)C(O)C1O (stereo not given)	11.7%	0.1%	?	?	25.1µM*	10.5%
CCCCCCCn1ccc(=N)cc1	-2.3%	-3.6%	-0.1%	-0.9%	-3.0%	?
CC(=O)c1c(C)[nH]c(C(=O)OCc2ccc(F)cc2Cl)c1C	-3.6%	-8.7%	1.3%	-0.1%	-4.6%	9.2µM*
COc1ccc(N2CCN(CC(=O)Nc3ccccc3C(=O)NC(C)c3ccccc3)CC2)cc1 (stereo not given)	.	.	.	.	-2.2%	.
O=C(C1CCCN(S(=O)(=O)c2ccccc2)C1)N1CCCc2ccccc21 (stereo not given)	1.4%	-14.2%	-1.4%	3.3%	3.2%	23.1µM*
CCCCNS(=O)(=O)c1ccc2nc(SCC(=O)c3ccc(C#N)cc3)[nH]c2c1	6.4%	22.4µM*	-2.9%	-0.8%	i	-1.5%
Cc1c(C)n(Cc2ccccc2)c2ncnc(N)c12	-4.3%	-3.2%	-1.5%	0.3%	-9.5%	16.4µM*
CC(=O)Nc1ccc(NC(=O)CSc2ncc(C(=O)Nc3ccccc3)c(=O)n2C)cc1	-0.6%	.	-2.1%	?	-0.3%	?
CC1CCN(C(=O)Cn2nnc(-c3ccc(C(C)C)cc3)n2)CC1	1.7%	0.0%	5.0%	-1.6%	-8.6%	-2.8%
CCOC(=O)C1CCN(C(=O)c2ccc3c(c2)NC(=O)/C(=C/c2ccccc2)S3)CC1	-7.8%	.	-1.9%	?	3.3%	-10.9%
COCc1c(C(=O)Nc2ccc3nc(N4CCOCC4)sc3c2)oc2ccccc12	-5.2%	.	-0.8%	?	-1.2%	13µM*
C[C@H](NS(=O)(=O)c1ccc(F)cc1)C(=O)OCC(=O)c1c(N)n(C)c(=O)n(C)c1=O	-8.2%	.	2.8%	1.5%	3.7%	5.3%
CCCc1nc2ccccc2c(=O)n1/N=C/c1ccc(O)cc1	11.2%	-2.9%	-0.6%	4.3%	-2.0%	11.6µM*
O=C(NNc1ccc(C(F)(F)F)cc1[N+](=O)[O-])c1ccc(NS(=O)(=O)c2ccc(F)cc2)cc1	0.9%	-28.0%	?	0.2%	?	20.6µM*
CC(=O)Nc1nnc(CCS(=O)(=O)c2ccc(C)cc2)s1	12.4%	.	.	1.1%	-0.9%	.
COc1cc(OC)cc(C(=O)NC(C(=O)N2CCc3ccccc3C2)C(C)C)c1 (stereo not given)	-6.3%	1.2%	-2.7%	-0.3%	-9.7%	?
COc1ccc(N2CCN(C(=O)Cc3csc(NC(=O)Nc4ccccc4OC)n3)CC2)cc1	-6.8%	.	-0.4%	-4.4%	-0.6%	16.4µM*
CSc1nc(N2CCN(C)CC2)c2c(c1C#N)CC(C)(C)OC2	9.0%	-2.2%	1.3%	0.2%	-7.1%	8.2µM*
COc1cccc(OC)c1C(=O)Oc1ccc2c(c1)O/C(=C\c1ccncc1)C2=O	6.1%	11.9%	1.5%	3.0%	-1.5%	23.1µM*
Cc1[nH]c2ccccc2c1N=Nc1c(C)n(C)n(-c2ccccc2)c1=O	-15.9%	6.6%	0.5%	-0.3%	-8.1%	13µM*
CCOC(=O)c1[nH]c2ccc(OC)cc2c1NC(=O)c1cccc(OC)c1	-0.3%	0.2%	-0.4%	5.0%	-7.1%	13µM*
SMILES	Rango dissoc inh	PKM2 activator	Tb PFK inh	Rango-impB inh	Tb PGK inh	ELG1 repair inh
Cc1ccc(NS(=O)(=O)c2ccc3c(c2)CC(=O)N3)cc1C	25.0%	14.1µM*	-2.0%	-0.1%	-3.2%	-0.8%
COc1ccccc1C(=O)NC(CCSC)C(=O)NNC(=O)c1ccccc1O (stereo not given)	3.6%	.	0.0%	-0.1%	-11.7%	2.5%
CCN(CC(=O)Nc1ccc(NC(C)=O)cc1)C(=O)/C=C/c1cn(Cc2ccccc2)nc1-c1cccnc1	-6.2%	.	-0.4%	-1.5%	-8.0%	?
CC(C(=O)c1ccccc1)[n+]1cccc(C(N)=O)c1 (stereo not given)	1.6%	2.9%	-0.4%	0.5%	2.1%	15.1%
Cn1c(=O)c2c(nc(N/N=C/c3ccc(OC(=O)c4ccco4)cc3)n2Cc2ccccc2Cl)n(C)c1=O	11.2%	-2.4%	-3.4%	-1.1%	i	16.4µM*
Brc1ccc(OCc2nnnn2-c2ccccc2)cc1	-8.8%	25.1µM*	-1.0%	1.6%	-1.0%	6.3%
Cc1ccc(CN2C(=O)C3(c4ccccc42)N(c2cccc(F)c2)C(=O)CS3(=O)=O)cc1 (stereo not given)	.	.	.	.	-9.4%	.
CCOC(=O)c1[nH]c2ccc(OC)cc2c1NC(=S)N1CCN(c2ccc(F)cc2)CC1	-11.2%	3.3%	3.7%	-0.2%	-7.2%	?
c1nc(N2CCOCC2)c2c3c(sc2n1)CCCC3	-1.7%	8.2%	2.9%	0.7%	-13.7%	?
O=C(NNC(=O)c1ccccc1F)C1=NN(c2ccccc2)C(=O)CC1	?	-4.6%	-6.1%	4.9%	-4.0%	3.8%
COC(=O)C1=C(C)N(Cc2cccnc2)C(=O)/C1=C\c1sccc1C	-4.9%	1.9%	2.6%	?	-0.8%	20.6µM*
COc1ccc(/C=N/NC(=O)c2[nH]c(C)c(C(=O)N/N=C/c3ccc(OC)cc3)c2C)cc1	17.8%	6.4%	9.6%	-3.0%	-0.6%	20.6µM*
CCOC(=O)c1cc(-c2ccco2)nc2c1c(C)nn2CCC#N	-10.5%	?	11.9%	0.9%	-6.4%	?
Fc1ccc(-c2cc3nc(-c4ccccc4)cc(N4CCN(CCN5CCOCC5)CC4)n3n2)cc1	?	-1.7%	-0.9%	?	.	?
CCOCCCNC(=O)/C(C#N)=C/c1cc(C)c(O)c(C)c1	25.9µM*	0.1%	4.6%	?	i	13.3%
C=CCOc1ccc(/C=N/NC(C)=O)cc1OCC	0.7%	-2.3%	0.0%	-2.9%	-2.1%	4.5%
COc1ccc(NS(=O)(=O)c2ccc(C)c(C(=O)NCC(c3ccco3)N3CCCCC3)c2)cc1 (stereo not given)	-4.3%	.	-0.2%	-0.5%	12.7%	-1.0%
CCN1C(=O)/C(=C\c2cccs2)C(C(=O)OC)=C1C	-1.2%	-5.8%	4.2%	2.0%	-4.8%	?
